Laboratory results as given in the supplement of paper PMC12819154, “High-throughput peptide-centric local stability assay extends protein–ligand identification to membrane proteins, tissues and bacteria” (Nature Structural & Molecular Biology, 2025).

UniProt P19525, sequence (P19525 whole entry): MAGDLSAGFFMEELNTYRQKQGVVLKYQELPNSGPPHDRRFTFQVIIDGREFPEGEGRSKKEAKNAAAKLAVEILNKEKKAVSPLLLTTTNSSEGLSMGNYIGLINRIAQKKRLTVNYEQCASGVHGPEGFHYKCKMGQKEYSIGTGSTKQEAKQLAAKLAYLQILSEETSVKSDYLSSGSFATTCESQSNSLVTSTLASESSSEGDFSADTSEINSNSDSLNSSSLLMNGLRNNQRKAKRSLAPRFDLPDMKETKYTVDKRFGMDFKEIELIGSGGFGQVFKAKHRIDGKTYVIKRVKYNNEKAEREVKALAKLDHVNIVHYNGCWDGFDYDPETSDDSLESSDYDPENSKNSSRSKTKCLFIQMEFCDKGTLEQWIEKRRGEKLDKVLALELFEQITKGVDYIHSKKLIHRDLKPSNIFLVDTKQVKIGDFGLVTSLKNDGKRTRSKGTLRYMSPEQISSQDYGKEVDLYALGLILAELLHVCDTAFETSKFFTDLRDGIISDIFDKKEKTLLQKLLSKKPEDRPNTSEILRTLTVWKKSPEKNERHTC
UniProt Q9UKE5, sequence (Q9UKE5 whole entry, looked up): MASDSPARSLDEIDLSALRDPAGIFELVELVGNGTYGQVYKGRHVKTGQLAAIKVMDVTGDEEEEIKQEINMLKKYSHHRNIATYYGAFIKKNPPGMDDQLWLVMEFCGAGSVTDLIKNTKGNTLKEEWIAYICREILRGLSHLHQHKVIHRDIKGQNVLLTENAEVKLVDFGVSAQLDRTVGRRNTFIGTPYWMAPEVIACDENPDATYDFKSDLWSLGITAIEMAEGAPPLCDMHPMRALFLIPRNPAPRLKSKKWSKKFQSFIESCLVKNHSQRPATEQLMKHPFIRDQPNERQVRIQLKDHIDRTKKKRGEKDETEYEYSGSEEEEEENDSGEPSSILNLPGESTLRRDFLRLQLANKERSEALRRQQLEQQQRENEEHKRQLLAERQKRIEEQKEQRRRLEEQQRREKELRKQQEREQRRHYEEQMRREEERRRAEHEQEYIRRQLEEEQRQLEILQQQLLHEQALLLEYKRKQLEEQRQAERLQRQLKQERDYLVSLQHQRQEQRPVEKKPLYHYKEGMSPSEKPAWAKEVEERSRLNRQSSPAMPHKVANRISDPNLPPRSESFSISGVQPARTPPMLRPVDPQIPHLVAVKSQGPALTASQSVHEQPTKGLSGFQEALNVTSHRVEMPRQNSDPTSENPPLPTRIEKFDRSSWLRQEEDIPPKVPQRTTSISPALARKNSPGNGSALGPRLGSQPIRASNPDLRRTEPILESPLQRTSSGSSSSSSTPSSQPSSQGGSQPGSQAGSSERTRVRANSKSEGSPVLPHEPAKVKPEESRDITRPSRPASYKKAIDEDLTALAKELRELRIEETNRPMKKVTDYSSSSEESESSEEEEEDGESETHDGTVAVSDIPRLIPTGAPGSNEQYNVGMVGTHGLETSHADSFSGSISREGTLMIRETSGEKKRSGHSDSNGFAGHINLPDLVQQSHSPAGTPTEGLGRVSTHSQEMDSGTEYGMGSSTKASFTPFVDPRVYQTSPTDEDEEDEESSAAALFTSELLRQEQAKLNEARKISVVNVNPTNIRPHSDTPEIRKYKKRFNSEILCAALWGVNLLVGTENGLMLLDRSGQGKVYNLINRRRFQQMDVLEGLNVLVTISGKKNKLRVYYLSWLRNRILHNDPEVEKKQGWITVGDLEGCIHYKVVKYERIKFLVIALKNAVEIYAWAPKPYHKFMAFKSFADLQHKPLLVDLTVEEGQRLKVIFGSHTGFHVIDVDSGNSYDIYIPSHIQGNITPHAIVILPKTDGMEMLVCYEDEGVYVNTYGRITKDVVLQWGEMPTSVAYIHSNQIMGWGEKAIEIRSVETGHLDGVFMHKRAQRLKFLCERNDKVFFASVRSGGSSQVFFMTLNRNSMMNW
UniProt Q6PHR2, sequence (Q6PHR2 whole entry): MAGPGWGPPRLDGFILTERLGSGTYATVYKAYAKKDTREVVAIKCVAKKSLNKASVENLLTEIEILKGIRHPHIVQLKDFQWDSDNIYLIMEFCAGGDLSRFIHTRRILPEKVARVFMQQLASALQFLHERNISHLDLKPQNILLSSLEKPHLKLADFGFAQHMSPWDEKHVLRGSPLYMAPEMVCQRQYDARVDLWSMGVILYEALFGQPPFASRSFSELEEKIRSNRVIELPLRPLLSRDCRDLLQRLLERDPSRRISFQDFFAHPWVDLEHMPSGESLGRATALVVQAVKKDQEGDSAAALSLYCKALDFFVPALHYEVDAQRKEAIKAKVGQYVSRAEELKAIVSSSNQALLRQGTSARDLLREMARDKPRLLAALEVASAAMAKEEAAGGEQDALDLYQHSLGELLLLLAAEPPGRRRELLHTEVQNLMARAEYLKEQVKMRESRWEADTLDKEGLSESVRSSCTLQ
UniProt Q9NRH2, sequence (Q9NRH2 whole entry): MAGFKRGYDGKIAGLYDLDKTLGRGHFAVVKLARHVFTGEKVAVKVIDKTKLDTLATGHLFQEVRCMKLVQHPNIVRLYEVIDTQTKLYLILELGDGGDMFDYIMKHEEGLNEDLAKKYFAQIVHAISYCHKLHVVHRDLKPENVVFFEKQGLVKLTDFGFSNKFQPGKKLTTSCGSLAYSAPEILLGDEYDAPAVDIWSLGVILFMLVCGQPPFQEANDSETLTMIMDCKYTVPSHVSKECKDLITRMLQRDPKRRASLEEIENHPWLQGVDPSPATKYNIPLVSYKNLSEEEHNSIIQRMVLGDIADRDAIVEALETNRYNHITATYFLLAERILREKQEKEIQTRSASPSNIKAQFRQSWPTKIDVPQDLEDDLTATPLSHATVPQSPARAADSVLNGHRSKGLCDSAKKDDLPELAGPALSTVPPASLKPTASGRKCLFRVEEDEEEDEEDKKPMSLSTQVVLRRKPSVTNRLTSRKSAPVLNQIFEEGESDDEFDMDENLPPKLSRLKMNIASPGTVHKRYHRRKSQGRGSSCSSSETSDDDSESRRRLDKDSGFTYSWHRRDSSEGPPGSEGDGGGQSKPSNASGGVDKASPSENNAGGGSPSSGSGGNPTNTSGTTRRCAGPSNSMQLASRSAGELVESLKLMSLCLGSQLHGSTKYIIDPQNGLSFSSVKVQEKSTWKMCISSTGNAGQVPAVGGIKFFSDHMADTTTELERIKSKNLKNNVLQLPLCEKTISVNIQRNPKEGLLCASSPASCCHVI
UniProt Q96SU4, sequence (Q96SU4 whole entry): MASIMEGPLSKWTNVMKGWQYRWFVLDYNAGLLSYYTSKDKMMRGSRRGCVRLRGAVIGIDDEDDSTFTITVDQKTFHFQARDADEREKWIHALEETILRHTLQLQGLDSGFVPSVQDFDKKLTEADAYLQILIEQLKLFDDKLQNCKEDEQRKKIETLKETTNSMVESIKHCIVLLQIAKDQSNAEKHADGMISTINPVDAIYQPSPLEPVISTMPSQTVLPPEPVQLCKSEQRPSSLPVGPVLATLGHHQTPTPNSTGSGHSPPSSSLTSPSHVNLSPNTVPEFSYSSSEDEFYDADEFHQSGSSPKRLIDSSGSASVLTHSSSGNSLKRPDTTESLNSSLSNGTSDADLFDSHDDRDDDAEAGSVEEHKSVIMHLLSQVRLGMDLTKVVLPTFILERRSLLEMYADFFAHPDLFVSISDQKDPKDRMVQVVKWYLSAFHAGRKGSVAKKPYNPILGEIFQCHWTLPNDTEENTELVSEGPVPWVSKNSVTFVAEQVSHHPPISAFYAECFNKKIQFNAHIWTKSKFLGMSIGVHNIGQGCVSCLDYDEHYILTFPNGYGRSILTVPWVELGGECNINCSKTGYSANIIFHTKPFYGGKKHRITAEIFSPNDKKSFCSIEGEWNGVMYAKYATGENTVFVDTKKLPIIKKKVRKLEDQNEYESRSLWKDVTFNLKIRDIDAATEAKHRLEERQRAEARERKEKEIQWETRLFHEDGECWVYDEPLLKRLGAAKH
UniProt Q96S94, sequence (Q96S94 whole entry): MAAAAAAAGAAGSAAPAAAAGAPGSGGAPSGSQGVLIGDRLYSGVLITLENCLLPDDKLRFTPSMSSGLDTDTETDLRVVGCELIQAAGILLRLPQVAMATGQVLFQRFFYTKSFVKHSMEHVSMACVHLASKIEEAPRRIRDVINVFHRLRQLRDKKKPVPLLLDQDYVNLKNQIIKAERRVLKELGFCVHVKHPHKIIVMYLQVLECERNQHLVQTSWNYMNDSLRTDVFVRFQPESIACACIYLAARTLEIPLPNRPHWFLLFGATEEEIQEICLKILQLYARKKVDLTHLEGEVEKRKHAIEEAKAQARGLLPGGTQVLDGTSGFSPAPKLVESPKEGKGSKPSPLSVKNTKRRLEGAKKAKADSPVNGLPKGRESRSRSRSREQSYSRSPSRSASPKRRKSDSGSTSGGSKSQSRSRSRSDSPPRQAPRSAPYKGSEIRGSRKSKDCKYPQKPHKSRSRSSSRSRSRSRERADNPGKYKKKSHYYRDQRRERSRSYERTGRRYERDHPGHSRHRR
UniProt P42696, sequence (P42696 whole entry): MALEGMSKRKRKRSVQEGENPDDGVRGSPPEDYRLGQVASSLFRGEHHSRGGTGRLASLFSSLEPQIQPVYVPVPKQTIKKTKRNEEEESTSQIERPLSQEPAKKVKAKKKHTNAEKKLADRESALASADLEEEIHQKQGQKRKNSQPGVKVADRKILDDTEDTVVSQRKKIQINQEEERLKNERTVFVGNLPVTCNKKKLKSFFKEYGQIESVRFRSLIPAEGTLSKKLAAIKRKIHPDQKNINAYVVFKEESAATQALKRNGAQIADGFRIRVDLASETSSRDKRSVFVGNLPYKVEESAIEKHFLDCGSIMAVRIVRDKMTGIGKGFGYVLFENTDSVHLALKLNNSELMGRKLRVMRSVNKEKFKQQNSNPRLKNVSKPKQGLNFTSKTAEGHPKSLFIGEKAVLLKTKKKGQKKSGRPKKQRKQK
UniProt P02100, sequence (P02100 whole entry): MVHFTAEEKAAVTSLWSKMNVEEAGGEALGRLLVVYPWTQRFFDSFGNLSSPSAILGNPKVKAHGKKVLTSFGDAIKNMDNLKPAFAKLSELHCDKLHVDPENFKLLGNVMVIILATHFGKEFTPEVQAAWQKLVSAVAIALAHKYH

Each target was assayed with CN[C@@H]1C[C@H]2O[C@@](C)([C@@H]1OC)n1c3ccccc3c3c4c(c5c6ccccc6n2c5c31)C(=O)NC4 [staurosporine] (assay: log2 fold change of tryptic peptide abundance, ligand vs vehicle (limited proteolysis) (log2 ratio); higher = more trypsin-susceptible (destabilized)). Settings: ligand concentration: 20 uM; sample: K562 cleared lysate; digestion: 4 min, 22 C (HT-PELSA RT4min, Orbitrap Astral).
“HERC2 (peptide sequence: TLHSLTQWNGLINK, peptide start residue: 2152) (UniProt O95714)” showed a log2 fold change of -0.746. In the case of “LIMK1 (peptide sequence: VNADPDYLPR, peptide start residue: 546) (UniProt P53667)”, the log2 fold change is reported as -1.05. With “PIK3CB (peptide sequence: VFGEDSVGVIFK, peptide start residue: 794) (UniProt P42338)” the log2 fold change was -0.385. For “ULK3 (peptide sequence: VIELPLRPLLSR, peptide start residue: 230) (UniProt Q6PHR2)”, the log2 fold change was -1.32. “LAMA5 (peptide sequence: TFQLDTAVDRPCAR, peptide start residue: 2918) (UniProt O15230)” gave a log2 fold change of 1.14. “UniProt P78527 (peptide sequence: GYGLFAGPCK, peptide start residue: 365)” was tested, and the log2 fold change was 0.189. For “PITPNB (peptide sequence: GTSAADV, peptide start residue: 265) (UniProt P48739)”, the log2 fold change was 0.354. With “CCNL2 (peptide sequence: HSMEHVSMACVHLASK, peptide start residue: 118) (UniProt Q96S94)” the log2 fold change was -1.06. Target “LATS1 (peptide sequence: QQSASYIPK, peptide start residue: 1021) (UniProt O95835)” has a log2 fold change of -2.87. For “PIP5K1C (peptide sequence: DCLVLESFK, peptide start residue: 305) (UniProt O60331)”, the log2 fold change was -0.54. “CDKN1C (peptide sequence: SLFGPVDHEELSR, peptide start residue: 32) (UniProt P49918)” gave a log2 fold change of 1.39. In the case of “UniProt P19525 (peptide sequence: IGDFGLVTSLK, peptide start residue: 430)”, the log2 fold change is reported as -1.42. Target “RBM34 (peptide sequence: NGAQIADGFR, peptide start residue: 263) (UniProt P42696)” has a log2 fold change of 0.437. With “EPHB3 (peptide sequence: VSDFGLSR, peptide start residue: 537) (UniProt P54753)” the log2 fold change was 0.918. With “NUP188 (peptide sequence: HTLNPEETSSVVR, peptide start residue: 331) (UniProt Q5SRE5)” the log2 fold change was 1.1. “TIMM44 (peptide sequence: ALSQGVESVKK, peptide start residue: 178) (UniProt O43615)” gave a log2 fold change of 0.555. For “UniProt O00506 (peptide sequence: LADFGVAGQLTDTQIKR, peptide start residue: 160)”, the log2 fold change was -1.08. With “NQO1 (peptide sequence: SIPTDNQIK, peptide start residue: 263) (UniProt P15559)” the log2 fold change was 0.728. Work on “PRKAR1A (peptide sequence: ILMGSTLR, peptide start residue: 234) (UniProt P10644)” yielded a log2 fold change of 0.333. “OSBPL9 (peptide sequence: VVLPTFILER, peptide start residue: 391) (UniProt Q96SU4)” was tested, and the log2 fold change was 0.326. For “PRKAR2B (peptide sequence: CVGNYDNR, peptide start residue: 211) (UniProt P31323)”, the log2 fold change was 0.866. “TNIK (peptide sequence: KFQSFIESCLVK, peptide start residue: 261) (UniProt Q9UKE5)” showed a log2 fold change of -0.632. For “RPL5 (peptide sequence: GAVDGGLSIPHSTK, peptide start residue: 165) (UniProt P46777)”, the log2 fold change was 0.307. In the case of “OSBPL3 (peptide sequence: YWSTNAHEIEGTVFDR, peptide start residue: 727) (UniProt Q9H4L5)”, the log2 fold change is reported as -1.33. In the case of “UniProt Q96CW1 (peptide sequence: TFITQQGIK, peptide start residue: 131)”, the log2 fold change is reported as 0.558. “SNRK (peptide sequence: IAGLYDLDKTLGR, peptide start residue: 12) (UniProt Q9NRH2)” gave a log2 fold change of -2.34. Target “UniProt Q9NYV4 (peptide sequence: EIVTDKQDALDFKK, peptide start residue: 791)” has a log2 fold change of -1.83. Work on “MED12 (peptide sequence: NVSFNPAK, peptide start residue: 61) (UniProt Q93074)” yielded a log2 fold change of 0.555. With “RAF1 (peptide sequence: IGDFGLATVK, peptide start residue: 445) (UniProt P04049)” the log2 fold change was 0.416. “PRKACB (peptide sequence: QIEHTLNEK, peptide start residue: 85) (UniProt P22694)” showed a log2 fold change of 1.81. “HBE1 (peptide sequence: MNVEEAGGEALGR, peptide start residue: 19) (UniProt P02100)” was tested, and the log2 fold change was 0.28. With “UniProt Q9H9C1 (peptide sequence: LLLDLFR, peptide start residue: 239)” the log2 fold change was -1.26. “UniProt P62913 (peptide sequence: KLCLNICVGESGDR, peptide start residue: 19)” gave a log2 fold change of -0.237. “CEP170 (peptide sequence: SDSEATISR, peptide start residue: 1165) (UniProt Q5SW79)” showed a log2 fold change of 0.41. Work on “CCNB1 (peptide sequence: NVVMVNQGLTK, peptide start residue: 386) (UniProt P14635)” yielded a log2 fold change of -1.47. In the case of “CPOX (peptide sequence: EAEILEVLR, peptide start residue: 439) (UniProt P36551)”, the log2 fold change is reported as -1.06. “CAMK2G (peptide sequence: GAILTTMLVSR, peptide start residue: 302) (UniProt Q13555)” showed a log2 fold change of -1.14. “ULK2 (peptide sequence: IADFGFAR, peptide start residue: 163) (UniProt Q8IYT8)” gave a log2 fold change of -1.68.
